This note sets out measurements from PubChem BioAssay (NCATS).

Assay [1] concerns the target N-terminal Xaa-Pro-Lys N-methyltransferase 1 (Homo sapiens) (UniProt Q9BV86). Kind of assay: qHTS Assay for Inhibitors of N-terminal methyltransferase 1 (NTMT1): LOPAC validation of the NTMT1 SAHH-coupled ThioGlo3 Assay (AID 1347143).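 Note: SAH from peptide methylation measured as thiol fluorescence via SAHH coupling and ThioGlo3; nearly all actives have a fitted effect of over 70% in size.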 The method, boiled down: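 NTMT1 125nM + cpds (various conc.), 1 min RT; add SAM 100uM/SAHH 10uM/ThioGlo3 15uM (addition mix). SAHH-coupled thiol detection, Ex340/Em450, t0 and 30 min RT; signal normalized to background. LOPAC 1280-cpd pilot.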

Assay [2] concerns Zika virus NS2B-NS3 protease (unlinked). The assay is described as follows: Optimization of GU AMC qHTS for Zika virus inhibitors: Unlinked NS2B-NS3 protease assay (AID 1347151). Note: series mostly up to about 52 µM; nearly all actives have a fitted effect of over 80% in size. The method, boiled down: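 Fluorescence read-out (340 nm ex / 450 nm em) of AMC peptide cleavage, taken immediately and after 15 min at room temperature (~20% conversion). Enzyme was the unlinked NS2B–NS3 complex at 25 nM in Tris pH 8.0 buffer.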

The test system of assay [3] is Zika virus NS2B-NS3 protease. The assay is described as follows: Primary screen GU AMC qHTS for Zika virus inhibitors (AID 1347154). Note: nearly all actives have a fitted effect of over 70% in size. In a few lines:
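Fluorogenic AMC-substrate cleavage by noncovalent NS2B-NS3 protease complex (25 nM, pH 8.0 Tris buffer with Tween 20) followed for 15 minutes at room temperature (~20% conversion). Percent inhibition from ex340/em450 signal change, fitted by 4-parameter Hill equation.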

Assay [4] concerns the target Lysine-specific demethylase 5B (Homo sapiens) (UniProt Q9UGL1). Kind of assay: Optimization screen for KDM5B Histone Demethylases FDH coupled qHTS against the LOPAC library (AID 1347166). In a few lines: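 KDM5BDeltaAP (200nM final) in 50mM HEPES pH 7.5, 0.01% Tween-20 was preincubated with compound for 10 min at room temperature. A substrate mix of 12.5uM H3K4Me3, 25uM a-ketoglutarate, ascorbate, Fe2+, NAD+ and formaldehyde dehydrogenase was then added. NADH fluorescence (340/450 nm) was read initially and after 30 min.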

A further assay concerns the target Furin (Homo sapiens) (UniProt P09958). Kind of assay: Furin counterscreen qHTS for Zika virus inhibitors (AID 1347149). Note: potency is the fitted concentration of half-maximal effect; nearly all actives have a fitted effect of over 70% in size. In a few lines: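 Counterscreen measures cleavage of 2 microM BOC-RVRR-AMC, below its ~15 microM Km, by 5 nM full-length human furin at pH 7.0 after a 15-min compound preincubation. Inhibition derives from the 15-min fluorescence increase at 37C.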

Assay [5] deals with Zika virus NS2B-NS3 protease (linked construct). The assay is described as follows: Confirmatory screen NINDS AMC qHTS for Zika virus inhibitors (AID 1347152).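 Note: AMC fluorescence gain from cleaved Bz-Nle-KRR-AMC substrate over 15 min; top concentration of the series differs between compounds; nearly all actives have a fitted effect of over 70% in size.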 The method, boiled down: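 Linked NS2B-NS3 1 nM, Tris pH 8.0/0.01% Tween 20; cpd 15 min RT dark; + Nle-KRR-AMC 10 µM (Km 18.3 µM); read 0 and 15 min, 340/450 nm; %inh vs controls, 4-param Hill.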
(In general: Quantitative high-throughput screening tests each substance at several concentrations.)

Assay [6] relates to Zika virus NS2B-NS3 protease (unlinked complex). The assay is described as follows: Confirmatory screen GU AMC qHTS for Zika virus inhibitors (AID 1347153). Note: nearly all actives have a fitted effect of over 70% in size. In a few lines: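 Fluorescence change (ex 340/em 450 nm) over 15 min, ~20% substrate conversion, normalized to no-inhibitor and no-enzyme controls, then Hill-fitted. Unlinked protease at 25 nM; AMC peptide 10 µM.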
Assay [7] has the same test system. The assay is described as follows: Primary screen GU Rhodamine qHTS for Zika virus inhibitors: Unlinked NS2B-NS3 protease assay (AID 1347159). Note: nearly all actives have a fitted effect of over 60% in size. In a few lines: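 Enzyme 25 nM in Tris-HCl pH 8.0 + 0.01% Tween 20; compounds up to 114 microM, 15 min RT dark; + Rhod110 substrate 1.5 microM; read t0 and 15 min; delta fluorescence → % inhibition → 4-parameter Hill fit.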

In assay [8] the test system is Zika virus NS2B-NS3 protease (linked construct). Kind of assay: Primary screen NINDS Rhodamine qHTS for Zika virus inhibitors (AID 1347160). Note: nearly all actives have a fitted effect of over 55% in size. The conditions noted are these: outcome: dose series up to 57.1 µM. In a few lines: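 Enzyme (25 nM, linked NS2B-NS3) was preincubated 15 min with compound in 10 mM Tris-HCl pH 8.0, 0.01% Tween 20. Rhodamine110 substrate (1.5 microM) was then added and fluorescence read at start and after 15 min.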

Assay [9] in a line: Confirmatory screen NINDS Rhodamine qHTS for Zika virus inhibitors (AID 1347161). Note: nearly all actives have a fitted effect of over 60% in size. Note: potency is the fitted concentration of half-maximal effect. The method, boiled down: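 Rhodamine110-peptide cleavage (1.5 µM substrate) by 25 nM linked NS2B-NS3 enzyme at pH 8.0 (Tris, Tween 20), after 15 min RT preincubation with compounds; 15-min fluorescence change normalized to controls and Hill-fitted.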
A short description of assay [10]: Vero cells viability qHTS for Zika virus inhibitors (AID 1347167). In a few lines: (§1)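 Luminescent ATP readout (CellTiter Glo) after 30 min at 37 degrees C gives viability; cells in DMEM + 4% FBS were treated 24 to 48 hours with compound, following overnight attachment.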
Assay [11] is described as follows: HepG2 cells viability qHTS for Zika virus inhibitors (AID 1347168). In a few lines:
as §1

Assay [12] has as its system Zika virus NS2B-NS3 protease (linked construct). Kind of assay: 384 well plate NINDS Rhodamine confirmatory qHTS for Zika virus inhibitors (AID 1347164). Note: potency is the fitted concentration of half-maximal effect; nearly all actives have a fitted effect of over 65% in size. The conditions noted are these: rhodamine-110 peptide substrate fluorescence. The method, boiled down: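 Fluorescence read at ex 485 nm/em 538 nm, 25 min after adding 10 microM Ac-LKRR-Rd substrate at room temperature in the dark; signal normalized to no-enzyme and no-inhibitor controls. Enzyme final 5, 30 or 60 nM; compounds, ~15 min preincubation.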

The nature of assay [13]: Tertiary RLuc qRT-PCR qHTS assay for Zika virus inhibitors (AID 1347169). Note: top concentration of the series differs between compounds; nearly all actives have a fitted effect of over 55% in size. In a few lines: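 Luminescence read-out: live-cell Renilla luciferase substrate applied to infected Vero cells, signal measured after 1-1.5 hrs. Cells had received compound before ZIKV-RLuc (Cambodian strain, MOI 1-2) infection and were incubated 48-72 hrs at 37 degrees C.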
On the technique in general: Real-time PCR tracks product formation cycle by cycle.

The structures appear in SMILES notation. Results filed as inconclusive are left out. The source made the active and inactive calls. Calls come from the whole dose curve; as a rule, active = well fitted curve in the direction sought with a large enough effect; inconclusive = small, poorly fitted or top-dose-only effect, or another doubt; inactive = no such curve, though single readings can be large; an effect the other way counts as inactive or inconclusive.

Chain of N-terminal Xaa-Pro-Lys N-methyltransferase 1 (Homo sapiens) (Q9BV86 whole entry, looked up): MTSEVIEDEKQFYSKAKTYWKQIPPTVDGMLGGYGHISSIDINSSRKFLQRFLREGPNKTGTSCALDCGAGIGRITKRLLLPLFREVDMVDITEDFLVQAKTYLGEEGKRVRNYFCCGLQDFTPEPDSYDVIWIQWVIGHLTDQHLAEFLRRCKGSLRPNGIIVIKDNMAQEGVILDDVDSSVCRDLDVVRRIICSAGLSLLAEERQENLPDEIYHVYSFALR
Chain of Lysine-specific demethylase 5B (Homo sapiens) (Q9UGL1 whole entry, looked up): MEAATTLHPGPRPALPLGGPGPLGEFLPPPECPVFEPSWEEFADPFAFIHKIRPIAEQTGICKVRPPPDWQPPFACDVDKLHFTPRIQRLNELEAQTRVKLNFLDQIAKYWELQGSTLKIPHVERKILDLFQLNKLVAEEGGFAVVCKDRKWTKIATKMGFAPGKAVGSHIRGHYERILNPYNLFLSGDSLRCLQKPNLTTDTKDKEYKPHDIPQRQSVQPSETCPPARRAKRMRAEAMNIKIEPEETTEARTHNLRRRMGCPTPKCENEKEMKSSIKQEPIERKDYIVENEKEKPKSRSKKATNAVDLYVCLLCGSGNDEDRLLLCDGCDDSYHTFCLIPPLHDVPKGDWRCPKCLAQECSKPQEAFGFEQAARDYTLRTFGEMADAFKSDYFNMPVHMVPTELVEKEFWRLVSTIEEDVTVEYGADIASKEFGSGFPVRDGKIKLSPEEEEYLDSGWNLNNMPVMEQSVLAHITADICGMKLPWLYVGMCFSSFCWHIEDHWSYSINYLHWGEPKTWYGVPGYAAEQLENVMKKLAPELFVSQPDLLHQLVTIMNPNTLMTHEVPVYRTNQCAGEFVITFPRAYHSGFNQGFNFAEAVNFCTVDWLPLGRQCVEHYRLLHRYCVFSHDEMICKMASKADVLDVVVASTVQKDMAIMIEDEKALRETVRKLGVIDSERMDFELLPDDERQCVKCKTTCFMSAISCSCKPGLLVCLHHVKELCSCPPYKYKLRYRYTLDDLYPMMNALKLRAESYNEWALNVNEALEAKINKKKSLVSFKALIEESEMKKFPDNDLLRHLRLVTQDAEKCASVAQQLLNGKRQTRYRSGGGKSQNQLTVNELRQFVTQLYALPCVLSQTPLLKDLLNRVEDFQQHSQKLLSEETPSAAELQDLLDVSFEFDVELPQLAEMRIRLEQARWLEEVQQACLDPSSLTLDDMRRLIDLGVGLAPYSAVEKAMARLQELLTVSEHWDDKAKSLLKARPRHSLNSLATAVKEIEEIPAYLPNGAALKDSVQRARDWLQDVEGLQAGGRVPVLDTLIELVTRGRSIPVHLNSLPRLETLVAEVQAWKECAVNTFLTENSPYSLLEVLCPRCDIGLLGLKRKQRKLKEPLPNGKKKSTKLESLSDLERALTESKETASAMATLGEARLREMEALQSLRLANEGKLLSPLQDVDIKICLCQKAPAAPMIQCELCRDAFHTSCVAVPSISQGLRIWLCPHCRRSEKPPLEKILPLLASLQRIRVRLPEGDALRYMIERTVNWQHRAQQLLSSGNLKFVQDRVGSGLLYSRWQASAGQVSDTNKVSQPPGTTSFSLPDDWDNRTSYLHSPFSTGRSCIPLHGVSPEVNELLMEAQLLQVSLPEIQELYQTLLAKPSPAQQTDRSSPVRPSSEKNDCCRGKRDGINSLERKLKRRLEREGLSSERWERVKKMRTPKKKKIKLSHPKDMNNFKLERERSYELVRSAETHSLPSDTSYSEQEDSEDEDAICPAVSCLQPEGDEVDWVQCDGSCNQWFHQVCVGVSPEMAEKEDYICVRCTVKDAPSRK
Chain of Furin (Homo sapiens) (P09958 whole entry, looked up): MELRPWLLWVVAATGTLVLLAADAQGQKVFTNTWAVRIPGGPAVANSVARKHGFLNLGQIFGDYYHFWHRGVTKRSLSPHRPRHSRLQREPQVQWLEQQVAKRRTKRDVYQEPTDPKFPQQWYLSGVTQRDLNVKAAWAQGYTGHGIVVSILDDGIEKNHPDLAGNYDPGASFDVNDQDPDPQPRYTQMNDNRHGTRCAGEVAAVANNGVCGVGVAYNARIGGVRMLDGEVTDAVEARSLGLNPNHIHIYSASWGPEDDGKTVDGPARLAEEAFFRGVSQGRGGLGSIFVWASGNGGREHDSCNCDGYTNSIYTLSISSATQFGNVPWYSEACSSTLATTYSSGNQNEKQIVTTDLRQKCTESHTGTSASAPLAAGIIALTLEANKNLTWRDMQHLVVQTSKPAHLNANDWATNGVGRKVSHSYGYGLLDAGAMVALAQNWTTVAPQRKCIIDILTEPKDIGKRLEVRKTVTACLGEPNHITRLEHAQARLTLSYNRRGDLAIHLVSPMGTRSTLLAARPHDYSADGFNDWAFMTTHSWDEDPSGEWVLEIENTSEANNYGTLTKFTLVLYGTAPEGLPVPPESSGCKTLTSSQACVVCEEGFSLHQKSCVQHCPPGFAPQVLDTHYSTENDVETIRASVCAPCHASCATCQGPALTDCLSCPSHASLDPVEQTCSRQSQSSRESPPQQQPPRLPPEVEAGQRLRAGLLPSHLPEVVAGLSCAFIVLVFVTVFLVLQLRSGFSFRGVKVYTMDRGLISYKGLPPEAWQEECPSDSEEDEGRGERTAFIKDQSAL

For the compound `CC[N+](C)(C)c1cccc(O)c1`, the Potency result in assay [1] and in assay [2] was “inactive” each time. Moreover, the call in [3] was inactive.
With `FC(F)(F)c1ccccc1-n1ccnc1`, the Potency entry in [1] and in assay [2] was “inactive” each time. Further, in assay [3], the outcome was inactive.
Turning to `C[C@H](CS)C(=O)N1CCC[C@H]1C(=O)O`, the Potency entry in [1] and in [2] was “inactive” in each case. Also, the result in assay [3] was inactive.
Turning to `COc1cc(C(=O)OCCCN2CCCN(CCCOC(=O)c3cc(OC)c(OC)c(OC)c3)CC2)cc(OC)c1OC`, the Potency result in assay [1], in [2] and in assay [4] was “inactive” each time. The outcome in [3] was inactive.
`O=C(CCCN1CCC(O)(c2cccc(C(F)(F)F)c2)CC1)c1ccc(F)cc1`: the Potency entry in assay [1], in [2] and in assay [4] was “inactive” each time. Further, in assay [3], the compound was called inactive.
Take `CCn1ccnc1CC1COc2ccccc2O1` (configuration not stated): the Potency entry in assay [1] and in assay [2] was “inactive” throughout. The result in [3] was inactive.
Turning to `COC(=O)[C@H]1[C@H]2C[C@@H]3c4[nH]c5cc(OC)ccc5c4CCN3C[C@H]2C[C@@H](OC(=O)c2cc(OC)c(OC)c(OC)c2)[C@@H]1OC`, the Potency with Furin (Homo sapiens) was 27.1 µM (active). For the same compound, the call in [5], in assay [6], in [7], in assay [8], in [10] and in assay [11] was inactive. In assay [9], the Potency entry is “inactive”.
For the compound `Cc1nc2sccn2c(=O)c1CCN1CCC(=C(c2ccc(F)cc2)c2ccc(F)cc2)CC1`, the result in assay [5], in [6], in assay [10] and in assay [11] was inactive. Besides, in assay [9], the Potency result is “inactive”.
Take `CCCN1C[C@H](CSC)C[C@@H]2c3cccc4[nH]cc(c34)C[C@H]21`: the compound was called inactive in assay [8].
For `CN(C)[C@@H]1C(=O)C(C(N)=O)=C(O)[C@@]2(O)C(=O)C3=C(O)c4c(O)ccc(Cl)c4[C@@H](O)[C@H]3C[C@@H]12`, the results for the Potency in [9] and in assay [12] were 12.4 µM (active) and 25.1 µM (active), respectively.
On to `CCN1CCc2nc(N)oc2CC1`, for which the call in [5], in assay [6], in [10], in assay [11] and in assay [13] was inactive. Besides, the Potency result in assay [9] is “inactive”.
